The values below come from PubChem BioAssay (Tox21).

The nature of experiment [1]: qHTS assay to test for compound auto fluorescence at 535 nm (green) in HEK293 cells (AID 720680). A general note: Quantitative high-throughput screening tests each substance at several concentrations.
Experiment [2] is described as follows: qHTS assay to test for compound auto fluorescence at 460 nm (blue) in HEK293 cell free culture (AID 720681). An outline of the steps: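 Compounds were added to cell-free DMEM with 10% FBS and fluorescence read directly. The blue channel used 405 nm excitation and 460 nm emission, with triamterene as the reference fluorophore.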
The nature of experiment [3]: qHTS assay to test for compound auto fluorescence at 535 nm (green) in HEK293 cell free culture (AID 720682). An outline of the steps: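 DMEM + 10% FBS, cell-free; cpd or DMSO pinned in; Ex485/Em535 read; output as fluorescein-equivalent signal.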
Experiment [4] in a line: qHTS assay to test for compound auto fluorescence at 590 nm (red) in HEK293 cell free culture (AID 720683). An outline of the steps:
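Cell-free wells of DMEM with 10% FBS received compound, and intrinsic fluorescence was read at excitation/emission 540/590 nm. Values expressed as equivalence to Rose Bengal sodium.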

Experiment [5] is described as follows: qHTS assay to test for compound auto fluorescence at 590 nm (red) in HepG2 cell free culture (AID 720684). An outline of the steps: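 Compound was pinned into wells holding MEM with 10% FBS and no cells, and red fluorescence was read at Ex/Em 540/590 nm. Signal is expressed as auto fluorescence equivalency relative to Rose Bengal sodium.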
Experiment [6] in a line: qHTS assay to test for compound auto fluorescence at 460 nm (blue) in HepG2 cell free culture (AID 720685). Summed up: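 Compound (23 nL) or DMSO pinned into cell-free MEM with 10% FBS; blue fluorescence read at 405/460 nm excitation/emission, expressed as auto-fluorescence equivalency to triamterene.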
A short description of experiment [7]: qHTS assay to test for compound auto fluorescence at 535 nm (green) in HepG2 cell free culture (AID 720686).
Experiment [8] in a line: qHTS assay to test for compound auto fluorescence at 460 nm (blue) in HepG2 cells (AID 720687). Summed up: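 HepG2 cells in MEM with 10% FBS, attached overnight at 37 C, were exposed to compound or DMSO for 1 hr at 37 C, 5% CO2. Blue fluorescence was read at 405/460 nm, with triamterene as reference fluorophore.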
For experiment [9], the target named is Glucocorticoid receptor (Homo sapiens) (UniProt P04150). Kind of experiment: qHTS assay to identify small molecule agonists of the glucocorticoid receptor (GR) signaling pathway (AID 720691; active = well fitted activation curve with a large enough effect in the signal ratio in the repeat runs, not every such curve was filed as active; the % refers to the signal ratio). To be noted: GR-bla HeLa, beta-lactamase reporter ratio, 18 h; activation: at 62.4 µM (top of the series) unless noted. An outline of the steps: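 Beta-lactamase reporter activity, read as fluorescence intensity, was measured in GR-bla HeLa cells exposed to compounds for 18 h at 37 C and then loaded with LiveBLAzer B/G FRET substrate for 2 h at room temperature.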
Chain of Glucocorticoid receptor (Homo sapiens) (P04150 whole entry, looked up): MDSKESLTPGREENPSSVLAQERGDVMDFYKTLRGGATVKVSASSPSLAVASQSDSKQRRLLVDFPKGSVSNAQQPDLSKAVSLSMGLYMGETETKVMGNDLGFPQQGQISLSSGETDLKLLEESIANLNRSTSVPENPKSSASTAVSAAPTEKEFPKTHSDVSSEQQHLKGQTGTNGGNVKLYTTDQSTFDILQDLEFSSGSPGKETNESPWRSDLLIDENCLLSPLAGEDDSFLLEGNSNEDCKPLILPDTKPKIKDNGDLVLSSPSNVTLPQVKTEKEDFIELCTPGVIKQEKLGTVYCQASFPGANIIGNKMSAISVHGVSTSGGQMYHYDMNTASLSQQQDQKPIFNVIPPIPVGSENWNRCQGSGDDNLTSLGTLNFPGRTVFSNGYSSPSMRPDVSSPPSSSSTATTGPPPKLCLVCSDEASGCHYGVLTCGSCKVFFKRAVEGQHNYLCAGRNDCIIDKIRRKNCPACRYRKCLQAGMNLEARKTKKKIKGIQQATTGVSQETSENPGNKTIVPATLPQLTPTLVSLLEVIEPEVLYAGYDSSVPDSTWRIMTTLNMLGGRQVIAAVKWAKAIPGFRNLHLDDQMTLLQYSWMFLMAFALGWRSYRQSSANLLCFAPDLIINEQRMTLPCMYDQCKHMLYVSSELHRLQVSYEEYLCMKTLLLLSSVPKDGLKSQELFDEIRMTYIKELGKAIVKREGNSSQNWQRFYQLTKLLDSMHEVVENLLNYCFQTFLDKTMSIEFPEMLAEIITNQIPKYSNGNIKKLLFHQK

Experiment [10] shares this target. Kind of experiment: qHTS assay to identify small molecule antagonists of the glucocorticoid receptor (GR) signaling pathway (AID 720692; active = well fitted inhibition curve with a large enough effect in the signal ratio in the repeat runs, not every such curve was filed as active; the % refers to the signal ratio; note: potency is the fitted concentration of half-maximal effect). Summed up: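 Fluorescence from cleaved LiveBLAzer B/G FRET substrate reports GRE-driven beta-lactamase in HeLa cells; compounds are tested against 5 nM dexamethasone (final) over 18 h at 37 C, substrate incubation 2 h at room temperature.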

“And” between values parts separate entries of the source, which are not always exact repeats. Identical values can stand only once. Records with an inconclusive call do not appear. The source made the active and inactive calls. Unless noted, calls come from the whole dose curve; as a rule, active = well fitted curve in the direction sought with a large enough effect in the repeat runs; inconclusive = weak or mixed curves; inactive = flat fitted curve, though single readings scatter.

On to `CC(C)(N=C=O)c1cccc(C(C)(C)N=C=O)c1`, for which the result in experiment [1], in experiment [3], in experiment [4], in experiment [5], in experiment [7] and in experiment [8] was inactive. For the same compound, the Potency entry in experiment [2], in experiment [6], in [9] and in experiment [10] was “inactive” in each case.
Take `O=C(Cl)c1c(Cl)c(Cl)c(C(=O)Cl)c(Cl)c1Cl`: the outcome in experiment [1], in experiment [3], in [4], in experiment [5], in experiment [7] and in experiment [8] was inactive. Further, the Potency result in experiment [2], in experiment [6], in experiment [9] and in experiment [10] was “inactive” each time.
Take `CCCCC(CC)COC(=O)CCCCCCCC(=O)OCC(CC)CCCC` (centres undefined): the compound was classed as inactive in experiment [1], in experiment [3], in [4], in [5], in [7] and in [8]. The Potency entry in experiment [2], in experiment [6], in experiment [9] and in experiment [10] was “inactive” each time.
With `CCCCCCCCCCCCN`, the call in experiment [1], in [3], in [4], in [5], in experiment [7] and in [8] was inactive. Besides, the Potency entry in experiment [2], in experiment [6], in experiment [9] and in experiment [10] was “inactive” throughout.
`Cc1ccc(C(=O)O)o1`: the call in experiment [1], in experiment [3], in [4], in experiment [5], in experiment [7] and in experiment [8] was inactive. Moreover, the Potency result in experiment [2], in [6], in experiment [9] and in experiment [10] was “inactive” in each case.
Regarding `C=C(C)C(=O)OCC(CC)(COC(=O)C(=C)C)COC(=O)C(=C)C`, the outcome in experiment [1], in experiment [3], in experiment [4], in [5], in [7] and in [8] was inactive. Further, the Potency entry in [2], in [6], in experiment [9] and in [10] was “inactive” throughout.
For `CC(C)(C)C1CCC(O)CC1` (centres undefined), the outcome in experiment [1], in experiment [3], in experiment [4], in [5], in [7] and in experiment [8] was inactive. Besides, the Potency entry in experiment [2], in [6], in experiment [9] and in experiment [10] was “inactive” throughout.
In the case of `CC(=O)[C@@]1(O)CC[C@H]2[C@@H]3CCC4=CC(=O)CC[C@]4(C)[C@H]3CC[C@@]21C`, the call in experiment [1], in experiment [3], in experiment [4], in experiment [5], in [7] and in experiment [8] was inactive. The Potency result in experiment [2], in experiment [6] and in experiment [9] was “inactive” each time. The Potency in [10] is 1.07 µM (active) and 275 nM (active).
With `O=C(c1cc(O)c(O)c(O)c1)c1ccc(O)c(O)c1O`, the compound was called inactive in experiment [1], in [3], in [4], in experiment [5], in [7] and in experiment [8]. Besides, the Potency entry in [2], in experiment [6] and in experiment [9] was “inactive” throughout.
On to `Cc1cc(O)c2c(c1)C(=O)c1cc(O)cc(O)c1C2=O`, for which the call in [1], in experiment [3], in experiment [4], in experiment [5], in experiment [7] and in experiment [8] was inactive. Also, the Potency result in experiment [2], in [6] and in experiment [9] was “inactive” each time.
For the compound `CCCCC(CC)COC(C)=O` (centres undefined), the outcome in experiment [1], in experiment [3], in experiment [4], in [5], in experiment [7] and in experiment [8] was inactive. Moreover, the Potency entry in experiment [2], in [6], in [9] and in experiment [10] was “inactive” each time.
Consider `CC(C)(CO)COC(=O)C(C)(C)CO`, for which the outcome in experiment [1], in experiment [3], in [4], in experiment [5], in experiment [7] and in experiment [8] was inactive. Besides, the Potency result in experiment [2], in experiment [6], in experiment [9] and in experiment [10] was “inactive” in each case.
With `CCCCCCOC(C)=O`, the compound was called inactive in experiment [1], in [3], in [4], in experiment [5], in [7] and in experiment [8]. For the same compound, the Potency result in [2], in experiment [6], in experiment [9] and in experiment [10] was “inactive” in each case.
For `CCOC(=O)/C=C\C(=O)OCC`, the compound was classed as inactive in experiment [1], in experiment [3], in [4], in [5], in [7] and in [8]. Also, the Potency result in experiment [2], in experiment [6], in experiment [9] and in experiment [10] was “inactive” each time.
On to `CC1CC(OC(=O)c2ccccc2O)CC(C)(C)C1` (centres undefined), for which the result in experiment [1], in experiment [3], in experiment [4], in experiment [5], in experiment [7] and in experiment [8] was inactive. The Potency result in [2], in experiment [6], in [9] and in [10] was “inactive” in each case.
With `O=C1O[C@H](CO)[C@@H](O)[C@H](O)[C@H]1O`, the result in experiment [1], in [3], in [4], in experiment [5], in experiment [7] and in [8] was inactive. In addition, the Potency entry in experiment [2], in experiment [6], in experiment [9] and in experiment [10] was “inactive” in each case.
Turning to `C=C1C2CCC(C2)C1(C)C` (centres undefined), the call in experiment [1], in [3], in [4], in experiment [5], in experiment [7] and in experiment [8] was inactive. The Potency entry in experiment [2], in experiment [6], in [9] and in experiment [10] was “inactive” in each case.
As to `O=C(c1ccc(O)cc1)c1ccc(O)cc1O`, the call in experiment [1], in experiment [3], in experiment [4], in experiment [5], in experiment [7] and in [8] was inactive. Moreover, the Potency entry in [2], in experiment [6] and in experiment [9] was “inactive” in each case.
As for `Nc1cc(-c2ccncc2)c[nH]c1=O`, the compound was classed as inactive in [1], in [3], in experiment [4], in experiment [5], in experiment [7] and in experiment [8]. Besides, the Potency result in experiment [2], in [6] and in [9] was “inactive” throughout.
For `OCCOCCOCCOCCO`, the compound was called inactive in [1], in [3], in experiment [4], in experiment [5], in experiment [7] and in [8]. In addition, the Potency entry in experiment [2], in experiment [6], in experiment [9] and in experiment [10] was “inactive” throughout.
As to `C=C(C#N)C(=O)OCC`, the compound was called inactive in experiment [1], in [3], in [4], in experiment [5], in experiment [7] and in experiment [8]. In addition, the Potency result in experiment [2], in [6], in [9] and in experiment [10] was “inactive” throughout.
Take `CCCCCCCCCCCCOCC1CO1` (centres undefined): the compound was called inactive in [1], in experiment [3], in experiment [4], in experiment [5], in [7] and in [8]. The Potency result in [2], in experiment [6] and in [10] was “inactive” throughout.
As for `NCc1cccc(CN)c1`, the compound was called inactive in [1], in experiment [3], in experiment [4], in experiment [5], in [7] and in experiment [8]. Further, the Potency result in [2], in experiment [6] and in [10] was “inactive” throughout.
As for `CCCCCC/C=C/CCCCCCCC(=O)O`, the outcome in experiment [1], in experiment [3], in experiment [4], in [5], in [7] and in [8] was inactive. Also, the Potency result in experiment [2], in [6], in experiment [9] and in experiment [10] was “inactive” in each case.
Consider `Cn1c([N+](=O)[O-])cnc1COC(N)=O`, for which the compound was called inactive in [1], in experiment [3], in experiment [4], in experiment [5], in experiment [7] and in [8]. In addition, the Potency entry in experiment [2], in [6], in experiment [9] and in experiment [10] was “inactive” each time.
